Among the data in ChEMBL document CHEMBL1961873, “Compounds: GSK PKIS; Assays: Nanosyn kinase panel” (2012) are inhibition values, retold here.

Test [1] addresses Sphingosine kinase 1 (Homo sapiens) (UniProt Q9NYA1). The conditions noted are these: at 1 µM.
The target of test [2] is T1, Sphingosine kinase 2 (Homo sapiens) (UniProt Q9NRA0).
T1 sequence (whole entry): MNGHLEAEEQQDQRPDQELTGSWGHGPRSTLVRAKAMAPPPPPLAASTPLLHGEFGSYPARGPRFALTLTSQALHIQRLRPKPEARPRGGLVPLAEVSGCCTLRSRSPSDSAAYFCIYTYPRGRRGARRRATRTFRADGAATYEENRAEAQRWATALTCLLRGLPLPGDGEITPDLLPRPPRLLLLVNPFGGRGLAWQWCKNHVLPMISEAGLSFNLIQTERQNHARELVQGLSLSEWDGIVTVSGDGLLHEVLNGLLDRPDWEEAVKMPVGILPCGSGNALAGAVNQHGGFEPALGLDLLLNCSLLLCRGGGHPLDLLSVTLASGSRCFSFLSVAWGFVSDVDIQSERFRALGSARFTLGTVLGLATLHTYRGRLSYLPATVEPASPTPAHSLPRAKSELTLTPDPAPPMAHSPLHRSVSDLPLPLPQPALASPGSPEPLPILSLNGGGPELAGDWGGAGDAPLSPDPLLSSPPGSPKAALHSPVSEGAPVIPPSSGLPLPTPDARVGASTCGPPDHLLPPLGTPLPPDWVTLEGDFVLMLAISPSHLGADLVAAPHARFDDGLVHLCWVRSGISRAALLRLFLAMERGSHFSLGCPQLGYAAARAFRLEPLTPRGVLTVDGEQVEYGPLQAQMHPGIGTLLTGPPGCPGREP
As to conditions: at 0.1 µM.

Test [3] concerns the target T1, Sphingosine kinase 2 (Homo sapiens). As to conditions: at 1 µM.
Test [4] has as its target Casein kinase II subunit alpha (Homo sapiens) (UniProt P68400). The conditions noted are these: at 0.1 µM.
For test [5] the target is unchanged. As to conditions: at 1 µM.
Test [6] concerns the target T2, Inhibitor of nuclear factor kappa-B kinase subunit alpha (Homo sapiens) (UniProt O15111).
T2 sequence (whole entry): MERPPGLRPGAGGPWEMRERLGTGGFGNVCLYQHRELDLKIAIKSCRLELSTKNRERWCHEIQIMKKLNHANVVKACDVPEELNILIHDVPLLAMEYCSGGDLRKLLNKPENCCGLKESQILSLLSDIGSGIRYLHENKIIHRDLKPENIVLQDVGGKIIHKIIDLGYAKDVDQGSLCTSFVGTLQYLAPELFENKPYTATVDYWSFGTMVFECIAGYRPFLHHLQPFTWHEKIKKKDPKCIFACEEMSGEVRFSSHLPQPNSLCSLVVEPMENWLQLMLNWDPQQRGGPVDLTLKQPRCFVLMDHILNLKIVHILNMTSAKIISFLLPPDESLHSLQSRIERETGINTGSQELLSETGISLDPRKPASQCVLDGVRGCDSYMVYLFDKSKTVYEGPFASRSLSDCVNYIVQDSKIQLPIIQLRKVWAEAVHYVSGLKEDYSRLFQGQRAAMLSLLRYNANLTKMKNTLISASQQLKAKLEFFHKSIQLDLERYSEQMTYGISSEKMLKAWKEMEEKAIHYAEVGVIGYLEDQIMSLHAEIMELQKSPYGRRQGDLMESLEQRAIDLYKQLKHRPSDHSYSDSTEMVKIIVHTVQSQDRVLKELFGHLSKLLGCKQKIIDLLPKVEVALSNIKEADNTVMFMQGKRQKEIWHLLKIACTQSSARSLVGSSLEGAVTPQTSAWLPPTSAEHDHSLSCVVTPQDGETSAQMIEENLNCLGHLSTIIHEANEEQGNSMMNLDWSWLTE
The conditions noted are these: at 0.1 µM.

In test [7] the target is T2, Inhibitor of nuclear factor kappa-B kinase subunit alpha (Homo sapiens). The conditions noted are these: at 1 µM.
Test [8] concerns the target T3, Inhibitor of nuclear factor kappa-B kinase subunit beta (Homo sapiens) (UniProt O14920).
T3 sequence (whole entry): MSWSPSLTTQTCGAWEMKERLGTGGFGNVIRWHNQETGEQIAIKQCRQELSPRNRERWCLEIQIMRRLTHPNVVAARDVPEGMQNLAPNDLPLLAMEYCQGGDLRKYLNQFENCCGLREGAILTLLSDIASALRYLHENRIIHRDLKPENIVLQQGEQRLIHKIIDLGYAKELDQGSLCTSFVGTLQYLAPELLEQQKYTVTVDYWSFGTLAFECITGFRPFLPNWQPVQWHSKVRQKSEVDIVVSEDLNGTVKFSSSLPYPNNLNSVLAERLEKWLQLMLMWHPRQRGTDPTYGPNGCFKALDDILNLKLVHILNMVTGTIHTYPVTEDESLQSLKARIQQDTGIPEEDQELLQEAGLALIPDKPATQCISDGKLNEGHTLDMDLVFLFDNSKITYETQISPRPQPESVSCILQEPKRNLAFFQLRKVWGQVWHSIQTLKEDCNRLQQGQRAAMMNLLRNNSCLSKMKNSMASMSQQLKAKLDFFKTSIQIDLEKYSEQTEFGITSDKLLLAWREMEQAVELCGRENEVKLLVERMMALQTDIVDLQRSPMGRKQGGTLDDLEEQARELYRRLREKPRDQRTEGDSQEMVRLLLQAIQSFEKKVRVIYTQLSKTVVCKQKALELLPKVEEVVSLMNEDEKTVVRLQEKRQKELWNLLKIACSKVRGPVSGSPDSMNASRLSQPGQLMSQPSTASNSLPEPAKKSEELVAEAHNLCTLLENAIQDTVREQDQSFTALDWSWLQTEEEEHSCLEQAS
As to conditions: at 0.1 µM.

Test [9] has as its target T3, Inhibitor of nuclear factor kappa-B kinase subunit beta (Homo sapiens). As to conditions: at 1 µM.
The target in test [10] is T4, Inhibitor of nuclear factor kappa-B kinase subunit epsilon (Homo sapiens) (UniProt Q14164).
T4 sequence (whole entry): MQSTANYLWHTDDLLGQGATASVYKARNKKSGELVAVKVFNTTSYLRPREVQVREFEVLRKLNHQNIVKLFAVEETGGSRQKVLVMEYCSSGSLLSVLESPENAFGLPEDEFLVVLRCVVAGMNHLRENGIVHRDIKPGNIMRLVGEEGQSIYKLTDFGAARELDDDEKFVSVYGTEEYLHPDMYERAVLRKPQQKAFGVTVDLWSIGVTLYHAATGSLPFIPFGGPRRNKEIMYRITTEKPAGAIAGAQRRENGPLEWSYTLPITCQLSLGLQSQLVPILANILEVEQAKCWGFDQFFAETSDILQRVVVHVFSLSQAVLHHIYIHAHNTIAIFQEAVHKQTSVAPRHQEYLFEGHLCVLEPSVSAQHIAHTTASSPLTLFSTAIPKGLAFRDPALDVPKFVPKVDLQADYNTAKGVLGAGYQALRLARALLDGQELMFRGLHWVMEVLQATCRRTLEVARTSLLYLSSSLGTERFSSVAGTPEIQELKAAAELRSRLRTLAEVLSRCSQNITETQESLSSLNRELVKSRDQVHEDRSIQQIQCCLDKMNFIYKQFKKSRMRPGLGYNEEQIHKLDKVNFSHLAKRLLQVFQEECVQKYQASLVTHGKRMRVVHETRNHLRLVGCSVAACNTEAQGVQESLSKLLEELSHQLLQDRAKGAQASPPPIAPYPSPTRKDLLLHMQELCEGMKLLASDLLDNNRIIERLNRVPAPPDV
As to conditions: at 0.1 µM.

Test [11] addresses T4, Inhibitor of nuclear factor kappa-B kinase subunit epsilon (Homo sapiens). The conditions noted are these: at 1 µM.
The target of test [12] is T5, Serine/threonine-protein kinase Nek1 (Homo sapiens) (UniProt Q96PY6).
T5 sequence (whole entry): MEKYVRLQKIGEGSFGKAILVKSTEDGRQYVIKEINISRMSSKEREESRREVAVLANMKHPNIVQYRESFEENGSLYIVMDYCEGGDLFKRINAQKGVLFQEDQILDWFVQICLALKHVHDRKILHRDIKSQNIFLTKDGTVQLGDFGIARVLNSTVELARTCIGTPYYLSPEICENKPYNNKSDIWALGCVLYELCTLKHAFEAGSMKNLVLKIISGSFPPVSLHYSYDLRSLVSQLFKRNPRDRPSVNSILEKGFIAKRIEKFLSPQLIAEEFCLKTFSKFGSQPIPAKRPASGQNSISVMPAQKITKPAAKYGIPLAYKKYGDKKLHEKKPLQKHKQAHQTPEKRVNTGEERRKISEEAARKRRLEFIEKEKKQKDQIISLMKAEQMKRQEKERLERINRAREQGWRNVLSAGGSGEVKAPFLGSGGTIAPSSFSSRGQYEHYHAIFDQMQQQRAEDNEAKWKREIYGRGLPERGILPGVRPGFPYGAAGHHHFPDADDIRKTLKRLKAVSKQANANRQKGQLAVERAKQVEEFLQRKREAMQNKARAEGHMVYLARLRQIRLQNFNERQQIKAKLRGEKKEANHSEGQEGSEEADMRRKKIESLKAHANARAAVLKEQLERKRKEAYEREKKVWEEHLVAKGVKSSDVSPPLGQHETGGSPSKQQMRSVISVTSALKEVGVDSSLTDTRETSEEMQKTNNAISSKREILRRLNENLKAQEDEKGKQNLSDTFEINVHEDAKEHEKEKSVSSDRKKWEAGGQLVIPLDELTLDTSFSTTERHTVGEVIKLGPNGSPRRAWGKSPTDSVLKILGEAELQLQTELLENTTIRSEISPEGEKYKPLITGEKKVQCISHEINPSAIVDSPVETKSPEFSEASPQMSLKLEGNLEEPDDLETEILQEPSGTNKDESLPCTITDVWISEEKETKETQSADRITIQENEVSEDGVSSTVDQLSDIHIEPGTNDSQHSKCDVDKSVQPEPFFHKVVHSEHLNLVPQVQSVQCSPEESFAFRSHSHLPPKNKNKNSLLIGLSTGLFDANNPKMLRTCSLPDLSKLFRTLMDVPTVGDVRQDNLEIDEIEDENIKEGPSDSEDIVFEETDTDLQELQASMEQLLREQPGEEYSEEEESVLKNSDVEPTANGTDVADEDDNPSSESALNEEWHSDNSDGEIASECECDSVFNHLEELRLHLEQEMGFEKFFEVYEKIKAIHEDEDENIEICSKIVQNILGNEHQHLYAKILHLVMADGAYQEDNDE
As to conditions: at 0.1 µM.

For test [13], the target named is T5, Serine/threonine-protein kinase Nek1 (Homo sapiens). As to conditions: at 1 µM.
Test [14] deals with T6, Serine/threonine-protein kinase Nek2 (Homo sapiens) (UniProt P51955).
T6 sequence (whole entry): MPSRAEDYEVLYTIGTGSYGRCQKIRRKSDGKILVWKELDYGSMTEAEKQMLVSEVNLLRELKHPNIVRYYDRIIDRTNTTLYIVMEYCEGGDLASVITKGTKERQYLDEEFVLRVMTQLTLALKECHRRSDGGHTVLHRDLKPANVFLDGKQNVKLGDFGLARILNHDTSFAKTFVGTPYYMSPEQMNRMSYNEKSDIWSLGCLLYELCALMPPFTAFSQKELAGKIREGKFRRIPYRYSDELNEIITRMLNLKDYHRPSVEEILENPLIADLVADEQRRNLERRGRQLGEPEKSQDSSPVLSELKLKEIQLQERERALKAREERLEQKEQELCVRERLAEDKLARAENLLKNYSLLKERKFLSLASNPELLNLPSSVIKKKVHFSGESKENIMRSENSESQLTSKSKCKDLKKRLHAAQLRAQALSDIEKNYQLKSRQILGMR
As to conditions: at 0.1 µM.

The target of test [15] is T6, Serine/threonine-protein kinase Nek2 (Homo sapiens). The conditions noted are these: at 1 µM.
In test [16] the target is Serine/threonine-protein kinase Nek6 (Homo sapiens) (UniProt Q9HC98). As to conditions: at 0.1 µM.
Test [17] shares this target. As to conditions: at 1 µM.
In test [18] the target is Serine/threonine-protein kinase Nek7 (Homo sapiens) (UniProt Q8TDX7). As to conditions: at 0.1 µM.
Test [19] has the same target. As to conditions: at 1 µM.
Test [20] addresses T7, Serine/threonine-protein kinase Nek9 (Homo sapiens) (UniProt Q8TD19).
T7 sequence (whole entry): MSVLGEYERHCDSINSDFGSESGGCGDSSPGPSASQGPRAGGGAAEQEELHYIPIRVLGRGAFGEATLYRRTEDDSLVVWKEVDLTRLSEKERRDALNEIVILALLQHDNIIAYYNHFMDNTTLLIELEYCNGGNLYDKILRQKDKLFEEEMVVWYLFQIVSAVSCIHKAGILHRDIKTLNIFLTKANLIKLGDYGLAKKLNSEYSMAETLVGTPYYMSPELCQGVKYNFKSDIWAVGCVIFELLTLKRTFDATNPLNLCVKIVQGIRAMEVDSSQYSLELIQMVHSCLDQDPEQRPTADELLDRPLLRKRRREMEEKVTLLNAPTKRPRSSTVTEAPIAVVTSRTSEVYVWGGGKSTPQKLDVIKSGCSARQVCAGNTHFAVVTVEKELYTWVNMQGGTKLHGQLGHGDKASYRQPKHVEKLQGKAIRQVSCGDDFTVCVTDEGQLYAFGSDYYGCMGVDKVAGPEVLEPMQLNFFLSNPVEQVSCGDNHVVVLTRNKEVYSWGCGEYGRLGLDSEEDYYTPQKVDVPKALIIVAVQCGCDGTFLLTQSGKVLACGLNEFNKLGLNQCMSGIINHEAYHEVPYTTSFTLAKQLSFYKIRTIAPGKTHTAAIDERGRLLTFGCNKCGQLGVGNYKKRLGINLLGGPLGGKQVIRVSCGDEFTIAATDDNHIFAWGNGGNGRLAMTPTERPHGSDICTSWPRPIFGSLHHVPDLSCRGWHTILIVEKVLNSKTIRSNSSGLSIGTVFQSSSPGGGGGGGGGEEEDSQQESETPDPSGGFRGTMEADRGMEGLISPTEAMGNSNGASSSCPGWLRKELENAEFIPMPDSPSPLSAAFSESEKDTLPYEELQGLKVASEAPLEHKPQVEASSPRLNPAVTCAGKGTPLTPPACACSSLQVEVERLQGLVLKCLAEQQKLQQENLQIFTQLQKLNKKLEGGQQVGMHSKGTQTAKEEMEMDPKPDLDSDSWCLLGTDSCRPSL
As to conditions: at 0.1 µM.

As a reminder, the inhibition is the drop in the measured response relative to a control, in per cent.

Chain of Serine/threonine-protein kinase Nek6 (Homo sapiens) (Q9HC98 whole entry): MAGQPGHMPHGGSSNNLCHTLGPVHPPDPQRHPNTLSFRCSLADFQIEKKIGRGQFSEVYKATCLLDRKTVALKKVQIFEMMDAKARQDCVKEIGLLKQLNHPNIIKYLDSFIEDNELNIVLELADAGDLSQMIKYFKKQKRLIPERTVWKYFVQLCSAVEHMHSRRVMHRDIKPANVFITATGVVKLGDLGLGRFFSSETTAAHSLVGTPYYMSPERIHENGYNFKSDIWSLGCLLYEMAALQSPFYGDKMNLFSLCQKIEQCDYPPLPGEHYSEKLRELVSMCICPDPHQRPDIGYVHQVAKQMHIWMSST
Chain of Serine/threonine-protein kinase Nek7 (Homo sapiens) (Q8TDX7 whole entry, looked up): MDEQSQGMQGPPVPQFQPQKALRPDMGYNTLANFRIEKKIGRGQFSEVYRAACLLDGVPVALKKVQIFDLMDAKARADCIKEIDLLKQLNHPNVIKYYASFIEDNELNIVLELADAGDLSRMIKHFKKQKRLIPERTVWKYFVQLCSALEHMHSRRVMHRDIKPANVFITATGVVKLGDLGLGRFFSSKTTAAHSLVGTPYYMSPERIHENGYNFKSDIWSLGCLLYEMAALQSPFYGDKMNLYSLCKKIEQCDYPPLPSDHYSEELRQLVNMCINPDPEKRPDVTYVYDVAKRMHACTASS
Chain of Casein kinase II subunit alpha (Homo sapiens) (P68400 whole entry, looked up): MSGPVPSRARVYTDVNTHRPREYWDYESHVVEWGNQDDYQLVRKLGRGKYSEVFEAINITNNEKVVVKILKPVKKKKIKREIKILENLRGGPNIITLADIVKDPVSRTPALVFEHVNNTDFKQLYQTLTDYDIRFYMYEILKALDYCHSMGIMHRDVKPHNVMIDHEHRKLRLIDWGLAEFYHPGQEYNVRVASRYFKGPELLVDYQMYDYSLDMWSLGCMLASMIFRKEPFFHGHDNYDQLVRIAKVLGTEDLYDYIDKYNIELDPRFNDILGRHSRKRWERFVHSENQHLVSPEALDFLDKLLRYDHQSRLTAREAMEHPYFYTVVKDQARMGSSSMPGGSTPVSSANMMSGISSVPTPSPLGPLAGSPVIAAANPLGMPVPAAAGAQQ
Chain of Sphingosine kinase 1 (Homo sapiens) (Q9NYA1 whole entry): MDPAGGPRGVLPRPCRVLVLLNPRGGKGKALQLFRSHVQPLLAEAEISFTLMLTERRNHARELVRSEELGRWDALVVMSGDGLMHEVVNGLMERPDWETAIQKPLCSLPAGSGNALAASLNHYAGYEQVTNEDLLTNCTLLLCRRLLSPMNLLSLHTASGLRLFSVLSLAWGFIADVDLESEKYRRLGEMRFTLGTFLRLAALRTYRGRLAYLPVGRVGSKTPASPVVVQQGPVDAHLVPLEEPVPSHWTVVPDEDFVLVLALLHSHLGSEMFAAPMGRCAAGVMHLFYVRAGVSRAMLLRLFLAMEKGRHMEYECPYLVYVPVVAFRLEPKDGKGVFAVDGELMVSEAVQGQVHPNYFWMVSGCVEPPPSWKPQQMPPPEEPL

As for `CC1(C)CC(n2cnc(-c3ccc(F)cc3)c2-c2ccnc(N)n2)CC(C)(C)N1`, the inhibition in test [1] was 10.6%; in test [2], 3.82%; in test [3], -2.43%; in [4], 1.44%; in [5], 7.38%; in test [6], 1.15%. For the same compound, the inhibition in [7] was 1.35%; in test [8], -0.17%; in test [9] it was -1.15%; in test [10], 0.1%; in test [11], 0.72%; in [12] it was 0.9%. Further, the inhibition in test [13] was found to be 0.83%; in [14], 1.02%; in test [15], 2.07%; in test [16], 1.95%; in [17], 0.37%; in test [18], 3.74%. Moreover, the inhibition came to 1.39% in test [19] and 5.35% in test [20].
